Out of some 16,000 compounds screened, about 5,800 (36%) were called active. Another 23% or so got no clear call; they are omitted. The list shows a part of the results. A number with no mark means an inactive call. Calls follow the shape of the dose curve; as a rule, active = well fitted curve in the direction sought with a large enough effect; inconclusive = small, poorly fitted or top-dose-only effect, or effect the other way; inactive = no such curve, though single readings can be large or run the other way. Square brackets hold non-standard residues; d marks the D form. Peptide text beside a SMILES is read from it.
molecular target: Cytochrome P450 2C19 (Homo sapiens) (UniProt P33261); assay: Cytochrome panel assay with activity outcomes; conditions: recombinant CYP, pro-luciferin dealkylation, luminescence, p450-cyp2c19; series mostly up to 57.1 µM
Sequence (P33261 whole entry, looked up): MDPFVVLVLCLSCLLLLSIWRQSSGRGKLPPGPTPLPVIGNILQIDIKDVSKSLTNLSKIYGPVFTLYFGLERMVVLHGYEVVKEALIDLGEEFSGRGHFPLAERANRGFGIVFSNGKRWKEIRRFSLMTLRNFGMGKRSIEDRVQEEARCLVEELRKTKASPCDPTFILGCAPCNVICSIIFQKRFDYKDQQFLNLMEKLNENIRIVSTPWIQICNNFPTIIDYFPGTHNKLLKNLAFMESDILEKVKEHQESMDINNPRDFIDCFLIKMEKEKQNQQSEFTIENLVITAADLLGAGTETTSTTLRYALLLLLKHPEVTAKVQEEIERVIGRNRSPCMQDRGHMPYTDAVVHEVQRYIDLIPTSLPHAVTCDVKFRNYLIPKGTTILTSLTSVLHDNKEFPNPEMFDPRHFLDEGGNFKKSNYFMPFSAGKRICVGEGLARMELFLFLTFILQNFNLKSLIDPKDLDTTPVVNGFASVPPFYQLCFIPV
% is scaled to controls: 0 for no effect and ±100 for the full control effect.

Compound	AC50	activity, negative = inhibition
COc1ccc2sc3ccccc3c(=O)c2c1OC	25.1 µM (active)	
Cc1cnn(-c2cc(N/N=C/c3ccccc3)ncn2)c1	inactive	
Cc1cc(NC(=O)c2ccc(S(=O)(=O)Nc3ccccc3)cc2)no1	5.01 µM (active)	
N/C(=N\OC(=O)c1cc(-c2ccccc2)nc2ccccc12)c1ccc(Cl)cc1	7.94 µM (active)	
CCSC[C@@H](N)C(=O)O		17.8% [at 11.4 µM]
CC1=C(C(=O)Nc2ccccc2)C(c2ccco2)NC(=S)N1 (stereo not drawn)	35.5 µM (active)	
O=C(C(NS(=O)(=O)c1cccs1)c1ccccc1)N1CCN(c2ccccc2)CC1 (stereo not drawn)	1.41 µM (active)	
COc1ccccc1CNc1ncncc1-c1ccccc1C	3.98 µM (active)	
COc1cccc(-c2cc(C(F)(F)F)nc(N3CCOCC3)n2)c1	25.1 µM (active)	
NCCSCCC(=O)O		13.2% [at 11.4 µM]
COCCNC(=O)c1onc(CSc2ccc(Cl)cc2)c1C(=O)O	3.55 µM (active)	
O=[N+]([O-])c1ccc(Cl)c(-c2ccc(/C=N/c3c(-c4ccco4)nc4ccccn34)o2)c1	inactive	
Cc1ccc(N(CCC#N)C(=O)CSc2ccc3c(c2)OCCO3)cc1	2 µM (active)	
COc1ccc2nc3oc(C(=O)NCc4cccs4)cc3cc2c1	inactive	
N#C/C(=C\c1cn[nH]c1-c1ccccc1)C(=O)NC1CCCCCC1	17.8 µM (active)	
CCn1c2ccc(Cl)cc2c2nc3ccccc3nc21	14.1 µM (active)	
CS(=O)(=O)N1CCC[C@@]2(CCN(c3ccncc3)C2)C1	inactive	
CSc1nnc(-c2ccc(Cl)cc2Cl)o1	25.1 µM (active)	
COc1cccc(-c2nc(NCc3ccccc3OC)c3ccccc3n2)c1	7.94 µM (active)	
COC(=O)c1ccc(Oc2cc(C)nc(-n3nc(C)cc3C)n2)cc1	7.94 µM (active)	
COc1ccc(NC2=NC(=S)N(c3ccc(C)cc3)C23CCCCC3)cc1	inactive	
Cc1ccccc1NC1=NC(=S)N(c2ccccc2)C12CCOC(C)(C)C2 (stereo not drawn)	inactive	
O=C(Nc1cccc(NC(=O)c2ccc(-c3cccc(Br)c3)o2)c1)c1ccco1	2.51 µM (active)	
COc1cccc(-c2cc(NCc3ccc(OC)cc3OC)ncn2)c1	5.01 µM (active)	

Compound	AC50	activity, negative = inhibition
Oc1cc2c(cc1O)CN(C(=S)NCCc1ccc(Cl)cc1)CCC2	0.316 µM (active)	
O=C(O)Cc1cc(Cl)ccc1O		42.6% [at 11.4 µM]
CCOc1ncccc1C(=O)OCC(=O)Nc1cc(C)ccc1C	5.01 µM (active)	
COCCn1c(=O)c(C)nc2cnc(N(C)C)nc21	inactive	
Nc1ccc(S(=O)(=O)NC(=O)c2ccccc2)cc1	inactive	
COc1ccc(C2C(=O)N(CCc3ccccc3)CC(=O)N2C2CCCC2)cc1 (stereo not drawn)	11.2 µM (active)	
CCCN(CCc1ccccc1)[C@H]1CCc2c(O)cccc2C1	inactive	
CCC(C(=O)Nc1cccc(C(F)(F)F)c1)c1ccccc1 (stereo not drawn)	inactive	
COc1ccccc1CNc1ncncc1-c1ccc(C(=O)N(C)C)cc1	inactive	
CN1CCN(c2nc3cc(C(F)(F)F)ccc3n3cccc23)CC1	12.6 µM (active)	
COc1ccc(S(=O)(=O)N2CCN(CC(=O)Nc3cccc(F)c3)CC2)cc1	4.47 µM (active)	
Nc1cccc(OCc2nc(N)nc(N)c2-c2ccc(Cl)cc2)c1		-6.77% [at 11.4 µM]
CCCc1cc2c(cc1NC(=O)c1ccccc1C)OCO2	0.178 µM (active)	
CSc1ccc(NC(=O)NCCCN2CCN(c3ccccc3F)CC2)cc1	15.8 µM (active)	
CCCCOc1cc(C(=O)NCCN(CC)CC)c2ccccc2n1		-23.7% [at 25.6 µM]
O=C1NCC2(CCN(CCc3ccccc3)CC2)O1	inactive	
COc1cccc(Nc2ncc3nc(-c4cccs4)c(=O)n(Cc4cccs4)c3n2)c1	inactive	
Cn1c(=O)c(-c2ccc(F)cc2)nc2cnc(Oc3ccccc3)nc21	inactive	
O=c1cnc2cnc(N3CCOCC3)nc2n1C[C@H]1CCCO1	inactive	
O=C1CCc2cc(OCCCCc3nnnn3C3CCCCC3)ccc2N1	inactive	
Cc1cccc(CSc2cccc3cccnc23)c1	2.24 µM (active)	
O=c1cc(-c2ccc(O)cc2)oc2cc(O)cc(O)c12	7.94 µM (active)	
COc1ccc(CNC(=O)C2CSC(=O)C2)cc1 (stereo not drawn)	inactive	
CCN1CCN(Cc2ccc(NC(=O)Nc3cccs3)cc2)CC1	inactive	

Compound	AC50	activity, negative = inhibition
COC(=O)[C@@H]1CC[C@H](C)[C@@H](c2ccc(C)cc2)N1C(=O)c1ccc(/C=N\O[C@@H](C)c2cn([C@H](CO)Cc3ccccc3)nn2)cc1	3.98 µM (active)	
O=C(CSc1nccn1-c1ccccc1)c1ccc(Cl)cc1	0.447 µM (active)	
CCCn1cnc2c1c(=O)n(CCCCC(C)=O)c(=O)n2C	inactive	
Cc1ccc(S(=O)(=O)N[C@@H](CCc2ccccc2)CC(=O)C(C)(C)C)cc1	1.58 µM (active)	
COc1ccc(/C=N/n2c(C)nnc2C)c(OC)c1	inactive	
CO[C@H]1COC(=O)[C@H](C)COC(=O)C/C=C\[C@@H](C)[C@H](OC)COC(=O)C/C=C\[C@@H]1C		-42.3% [at 11.4 µM]
COc1cccc([C@@H]2Oc3ccc(OC)cc3C(=O)[C@H]2O)c1	1 µM (active)	
Cc1cc(C)c(C#N)c(SCS(=O)c2ccc(C(C)(C)C)cc2)n1 (stereo not drawn)	3.16 µM (active)	
CN(C)C(=O)c1ccc(-c2ccc3ncnc(N4CCOCC4)c3c2)cc1	inactive	
Cc1ccc(C(=O)CN(C(=O)c2ccc(Cl)cc2)N2C(=O)c3ccccc3C2=O)cc1	15.8 µM (active)	
CN(CC(=O)Nc1ccc(F)c(F)c1)S(=O)(=O)c1cccc2nsnc12	3.55 µM (active)	
CCOCC(=O)Nc1cc(C(=O)Nc2ccccc2)ccc1Cl	10 µM (active)	
N[C@H](CO)C(=O)NCC(=O)O (H-[dS]-Gly-OH)		19% [at 11.4 µM]
Cn1c(OCc2ccc3c(c2)OCO3)nc2c1c(=O)n(Cc1ccc(Cl)c(Cl)c1)c(=O)n2C	10 µM (active)	
O=S(=O)(c1ccccc1)N1CCC[C@@]2(CCN(c3ccncc3)C2)C1	0.398 µM (active)	
Oc1c(C(O)(c2ccccc2)c2ccc3ccccc3c2O)ccc2ccccc12	0.794 µM (active)	
COc1cc(OC)c(C#N)c(S(=O)(=O)Cc2ccccc2)c1	1.26 µM (active)	
CCOC(=O)c1c(C)n(C)c2ccc(OC)c(NS(=O)(=O)c3ccc(Cl)s3)c12	0.282 µM (active)	
CCCCCC(=O)N1CCCC(c2nc(-c3ccc(OC)cc3)no2)C1 (stereo not drawn)	7.08 µM (active)	
C[C@@H]1CC[C@H]2C(=O)N3[C@@H](CC[C@@H](C)[C@@H]3c3ccc(Br)cc3)C(=O)N2[C@@H]1c1ccc(Br)cc1		-27.6% [at 11.4 µM]
C=CCNc1sc(C(=O)c2ccccc2)c(N)c1C#N	6.31 µM (active)	
Fc1ccc(C2CC(c3ccco3)=NN2c2ccccc2)cc1 (stereo not drawn)	2.24 µM (active)	
Cn1c(SC2CCCCC2=O)nnc1-c1ccncc1 (stereo not drawn)	7.08 µM (active)	
O=C(N/C(=C\c1cccnc1)C(=O)N1CCOCC1)c1cccc(Br)c1	inactive	

Compound	AC50	activity, negative = inhibition
CCN(Cc1cc(Cl)cc(C)c1O)Cc1c(O)ccc2ccccc12	1.26 µM (active)	
O=c1oc(-c2ccco2)nc2c1cnn2-c1ccccc1	7.08 µM (active)	
COc1ccc2[nH]cc(CCNc3cc(-c4cccnc4)ncn3)c2c1	25.1 µM (active)	
COc1cc(C(=O)NCc2cccc3ccccc23)cc(Cl)c1OC	3.16 µM (active)	
Cc1ccccc1-c1ccc2ncnc(-n3ccnc3)c2c1	2 µM (active)	
CCOC(=O)C(=CNCC(=O)O)C(=O)OCC	inactive	
O=C(CCc1nc2ccccc2c(=O)[nH]1)OCC(=O)N1CCN(S(=O)(=O)c2ccccc2)CC1	inactive	
FC(F)(F)c1ccccc1-c1cc(NCCN2CCOCC2)ncn1	inactive	
C[C@@H](c1ccccc1)N1C(=O)[C@H]2[C@H]3[C@H](O)[C@H](O)C/C(=N/OC[C@@H](O)COCc4ccco4)[C@H]3CC[C@@H]2C1=O		-25% [at 11.4 µM]
O=C(O)c1ccc(C(=O)c2ccccc2)c(C(=O)O)c1		33.3% [at 11.4 µM]
CCN1C(=O)[C@H]2[C@H]3[C@H](O)[C@H](O)C/C(=N/O[C@@H](C)c4cn([C@H]5COC[C@H]5O)nn4)[C@@H]3CC[C@@H]2C1=O		27.9% [at 11.4 µM]
COc1ccc(OC)c2[nH]c(=O)c(CCNC(=O)C3CCCCC3)cc12	10 µM (active)	
C[C@@H]1C[C@H]2[C@H]3C[C@@H](F)C4=CC(=O)C=C[C@]4(C)[C@@]3(Cl)[C@@H](O)C[C@@]2(C)[C@@H]1C(=O)COC(=O)C(C)(C)C	inactive	
CC(=O)NCCNc1cc(-c2ccccc2C(F)(F)F)ncn1	inactive	
CCOC(=O)c1cnc(-n2nc(C)cc2C)nc1NCCO	inactive	
COCCN1C(=O)C(=O)/C(=C(/O)c2cccc(OC)c2)C1c1ccc(C)o1 (stereo not drawn)	inactive	
NCCCCNS(=O)(=O)c1ccc2c(Cl)cccc2c1	0.00251 µM (active)	
O=C(CCN1C(=O)c2cccc3cccc(c23)C1=O)N1CCN(Cc2ccc3c(c2)OCO3)CC1	1.58 µM (active)	
COC(=O)[C@H](Cc1ccccc1)NC(=O)[C@@H](C)CO	1.26 µM (active)	
Cn1c(=O)c(-c2ccc(F)cc2)nc2cncnc21	inactive	
O[C@H](CCCN1CCN(c2ncc(F)cn2)CC1)c1ccc(F)cc1	inactive	

From PubChem BioAssay AID1851 (National Center for Advancing Translational Sciences (NCATS), 2009)
